Only some compounds are listed: those with a hit (about 4.8% of all), similar ones and a draw of the others.
NF-kB neuron act = NF-kB expression increase, human neuronal cells | AID 1239 | actives 1.6% (n = 190,000) | fold change at 12.5 µM | NF-kB reporter expression; active compounds read high; in the data active = fold change above about 3.3
APP 5UTR inh = APP translation inhibition | SH-SY5Y APP 5'UTR-luciferase reporter, luminescence | inhibition, % at 2 µM | actives 0.82% (n = 190,000);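 active = inhibition above a set limit, derived from the sample mean plus 3 SD, cut at about 45% in these data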
APP 5'UTR act = APP 5'UTR luciferase reporter activation | actives 1% (n = 190,000) | SH-SY5Y APP 5'UTR luciferase reporter, luminescence; zero percent = DMSO vehicle wells | activation, % at 2 µM | AID 1276;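 active = activation above a set limit, based on mean plus 3 SD of controls, cut at about 140% in these data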
Hsp70 act = switches on Hsp70 transcription. HeLa Hsp70 promoter luciferase reporter, luminescence; scaled: vehicle 0, proteasome-inhibitor control 100%. AID 1203. actives 0.04% (n = 200,000). activation, % at 10 µM;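 active = activation above the mean across all tested compounds plus 3 SD, cutoff set per campaign, cut at about 5.5% in these data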;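 also: 100% = MG132 at 30 µM as the positive control and 0% = DMSO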
Wee1 stabilizer = inhibitors of human Wee1 degradation; P30291; HeLa Luc-Wee1K328M stability, luciferase luminescence; 100% = proteasome inhibitor MG132 effect; reporter increase, % at 5 µM; actives 1.2% (n = 220,000); AID 1321;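 active = activation above the mean of all tested compounds plus 3 SD, set per screening run, cut at about 8.8% in these data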;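 also: cells exposed to compound for 20 h before luminescence read; 0% = DMSO alone and 100% = MG132 at 30 µM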
Target sequence (P30291 whole entry K328M): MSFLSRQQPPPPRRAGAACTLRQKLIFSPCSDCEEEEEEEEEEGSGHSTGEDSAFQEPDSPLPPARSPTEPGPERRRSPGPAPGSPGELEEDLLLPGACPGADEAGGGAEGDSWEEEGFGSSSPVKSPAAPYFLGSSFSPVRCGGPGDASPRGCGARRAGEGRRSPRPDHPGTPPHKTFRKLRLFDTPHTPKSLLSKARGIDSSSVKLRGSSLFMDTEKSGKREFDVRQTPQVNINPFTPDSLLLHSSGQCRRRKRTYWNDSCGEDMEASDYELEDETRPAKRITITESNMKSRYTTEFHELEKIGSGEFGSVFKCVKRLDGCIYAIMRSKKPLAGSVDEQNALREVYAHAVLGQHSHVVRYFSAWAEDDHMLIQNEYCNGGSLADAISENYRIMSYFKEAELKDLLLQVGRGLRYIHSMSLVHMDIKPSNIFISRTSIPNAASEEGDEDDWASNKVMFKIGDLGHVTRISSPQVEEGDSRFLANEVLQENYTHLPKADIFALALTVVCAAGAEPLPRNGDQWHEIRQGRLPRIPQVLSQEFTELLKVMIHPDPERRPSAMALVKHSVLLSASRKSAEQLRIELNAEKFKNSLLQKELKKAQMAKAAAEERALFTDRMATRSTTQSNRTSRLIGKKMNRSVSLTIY
STAT1 act = activators of IFN-gamma induced STAT1 signaling; AID 932; NIH 3T3 STAT1-luciferase reporter, luminescence; 100% = IFN-gamma alone, no compound; actives 2.6% (n = 200,000); activation (% of control), % at 5.5 µM;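 active = activation above the screen-wide mean activation plus 3 SD, cut at about 130% in these data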;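 also: raw ratio to IFN-gamma control signal so 100% means no change and 0% no light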
Starred values were filed as active, the others as inactive; . = not tested or not shown.

SMILES	NF-kB neuron act	APP 5UTR inh	APP 5'UTR act	Hsp70 act	Wee1 stabilizer	STAT1 act
CCC(=O)Nc1ccc(NC(=O)c2ccccn2)cn1	0.63	-85	85	0	-1	130*
N#Cc1cc(S(=O)(=O)c2ccc(Cl)cc2)c(N)[nH]c1=O	1.1	-2	2	0	11*	97
CC12CCC(C(=O)Nc3nc4ccc(Br)cc4s3)(OC1=O)C2(C)C (configuration not stated)	2.1	-53	53	0	1	138*
COCCN1C(=O)c2oc3ccccc3c(=O)c2C1c1cccc(O)c1 (configuration not stated)	0.98	-11	11	0	1	97
CC(=O)Nc1ccc2nc(NC(=O)COc3ccccc3Cl)sc2c1	0.96	-32	32	0	1	130*
Cc1ccc(N=Cc2cccc(O)c2O)c(C)c1	2.1	5	-5	0	-3	103
Cc1cccc(N2C(=O)/C(=C/c3cccnc3)SC2=S)c1	.	.	.	.	4	.
Cc1ccccc1/C=N/NC(=O)Cn1nnc(N)n1	1.2	2	-1	0	-4	92
COc1cc(C2NC(=O)NC(c3ccccc3)=C2C(C)=O)ccc1OCC#N (configuration not stated)	0.95	-16	16	0	1	102
O=c1[nH]nc(SCc2ccccc2Cl)n1-c1ccc2c(c1)OCCO2	.	.	.	.	0	.
Cc1ccc(/C=C/C(=O)Nc2ncc(C)s2)o1	3.1	-121	121	0	3	147*
O=C(NCCc1ccccc1)c1noc2c1CCCCC2	3.8*	-101	100	1	2	140*
CN(c1ccc(C(=O)N2CCN(c3ccc(F)cc3)CC2)cc1)S(C)(=O)=O	0.99	19	-19	0	2	101
c1ccc(Nc2nc(-c3cccnc3)cs2)nc1	5*	-194	194*	0	0	144*
O=C(Nc1cccnc1N1CCOCC1)c1ccco1	0.96	-9	9	0	-2	94
COc1ccc(C(=O)CSc2nnc(C3CC3)n2N)cc1	1.1	-5	5	0	3	95
O=C(Nc1ccccc1C(=O)Nc1nncs1)c1ccccc1	.	.	.	.	-1	.
O=C(Nc1cccn2ncnc12)c1ccccc1	1.2	-15	15	0	0	96
COc1cc(SC)ccc1C(=O)Nc1cccc(C)n1	1	-244	244*	0	2	144*
Cc1ccc(S(=O)(=O)NCCNC(=O)CN2CCCC2)cc1	1.1	12	-12	1	1	102
Cc1cc(Nc2cccc(F)c2)n2c(n1)nc1ccccc12	1.1	-10	10	0	2	103
O=C(c1cc(-c2ccc(Cl)c(Cl)c2)on1)N1CCCC1	2	-68	68	0	-1	103
O=C(c1ccc(N2CCOCC2)cc1)c1cccs1	5.1*	-132	132	0	1	141*
CCN1/C(=C2\C(=O)N(C)C(=S)N2c2ccccc2)C=Cc2ccccc21	.	.	.	.	1	.
CC(C)(C)C(=O)COc1ccccc1[N+](=O)[O-]	0.75	3	-3	0	-2	94
SMILES	NF-kB neuron act	APP 5UTR inh	APP 5'UTR act	Hsp70 act	Wee1 stabilizer	STAT1 act
CCN(CC)c1ccc2cc(-c3nc4ccccc4[nH]3)c(=O)oc2c1	1.6	-185	185*	0	-2	78
CCn1c(SCC(=O)N2c3ccccc3CCc3ccccc32)nc2c1c(=O)n(C)c(=O)n2C	.	-8	8	0	1	94
S=C(NCCCN1CCOCC1)Nc1cccc(Cl)c1	1.1	-7	7	0	0	101
O=C(NCc1ccc(-c2nc3ccccc3s2)cc1)c1ccc(Br)o1	1.7	-84	84	0	3	137*
NS(=O)(=O)c1ccccc1	.	.	.	.	14*	.
CS(=O)(=O)Nc1ccc(C2=NN(S(C)(=O)=O)C(c3ccc4c(c3)OCO4)C2)cc1 (configuration not stated)	2.3	-66	66	0	2	143*
Cc1nc2ccc([N+](=O)[O-])cc2nc1C	1.4	-4	5	0	-1	100
N#CCSc1nnc(-c2ccc(F)cc2)n1N	1.4	10	-10	0	-1	97
CCC1=Nc2cc(C(=O)NCCCOC)ccc2Sc2ccccc21	1.6	95*	-95	0	4	107
Cc1[nH]c2ccccc2c1C(=O)CSC(=S)N(C)C1CCCCC1	0.99	-12	12	0	0	106
O=C(NCCc1ccc(Cl)cc1)C1CCN(c2ncccn2)CC1	1.2	20	-20	0	-2	106
Cc1ccc(/C=C2/SC(=S)N(CCCC(=O)Nc3ccc(O)cc3)C2=O)cc1	1.3	63*	-63	0	1	62
COc1ccc(C(=O)CC(=O)c2ccccc2O)cc1OC	1.8	-25	25	0	0	121
O=c1c2c(nc3cc(-c4cccc(F)c4)[nH]n13)CCC2	4.2*	-109	109	0	4	130*
Cn1c(-c2ccc3c(c2)OCO3)cnc1NCc1ccccc1Cl	2.3	-60	60	0	1	140*
COc1ccccc1/C=C/C=N/NC(=O)c1ccccn1	4.6*	-121	121	0	1	133*
COc1ccc(/C=c2/sc3n(c2=O)C(c2ccccc2OC)C2=C(N=3)c3ccccc3CC2)cc1O (configuration not stated)	1	84*	-84	0	3	99
COc1ccccc1C(=O)COC(=O)c1ccccc1O	1.1	-20	20	0	-1	103
Cc1ccc(-n2ncc3c(SCc4ccccn4)ncnc32)c(C)c1	2.4	-2	2	0	4	137*
COc1cccc(OCc2nc3c4cnn(-c5ccccc5)c4ncn3n2)c1	1.1	9	-9	0	-3	99
Cc1ccc(OCCn2c(=O)n(C)c3ccccc32)cc1	2.6	-118	118	0	-3	150*
Cc1ccc(O)c(N=CC2=C(O)c3ccccc3C2=O)c1	4.2*	-11	11	0	1	122
CC1CCc2c(nc3sc4c(c3c2N)CCCC4)C1 (configuration not stated)	1.8	-65	65	0	1	135*
Oc1ccccc1-c1nnc(COc2ccc(Cl)cc2Cl)o1	2.1	-46	46	0	-2	107

From PubChem BioAssay
